Source: PubChem BioAssay (several laboratories)
CHT inh: inhibitors of human choline transporter CHT | High affinity choline transporter 1 (Homo sapiens), Q9GZV3 | actives 0.86% (n = 310,000) | B-score at 10 µM | CHT-expressing cells, membrane potential dye, choline response; hits give low values;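 active = B-score over 3 SD under the library average, and starting fluorescence ratio not unusually high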;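 note: choline stimulus applied at its EC90 after an EC20 pre-addition; B-score computed on integrated fluorescence ratio after choline addition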
Target sequence (Q9GZV3 whole entry, looked up): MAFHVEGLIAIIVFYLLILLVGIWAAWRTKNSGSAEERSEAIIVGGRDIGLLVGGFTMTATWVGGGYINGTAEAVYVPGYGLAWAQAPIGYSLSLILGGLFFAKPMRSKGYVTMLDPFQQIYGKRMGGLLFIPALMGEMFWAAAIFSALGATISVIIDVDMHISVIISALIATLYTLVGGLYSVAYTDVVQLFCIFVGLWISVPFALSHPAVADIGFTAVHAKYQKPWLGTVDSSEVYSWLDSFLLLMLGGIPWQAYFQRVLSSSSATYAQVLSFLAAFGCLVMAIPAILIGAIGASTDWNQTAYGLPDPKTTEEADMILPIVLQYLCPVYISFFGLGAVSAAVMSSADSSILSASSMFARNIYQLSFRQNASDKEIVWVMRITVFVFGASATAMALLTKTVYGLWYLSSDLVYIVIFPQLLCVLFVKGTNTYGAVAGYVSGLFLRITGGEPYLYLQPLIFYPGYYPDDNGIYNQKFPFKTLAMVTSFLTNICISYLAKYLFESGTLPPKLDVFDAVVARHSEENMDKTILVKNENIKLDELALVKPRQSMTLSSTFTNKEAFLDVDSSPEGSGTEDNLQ
CHT allo act: CHT positive allosteric modulators, primary screen, cell-based, membrane potential dye, choline EC20 | High affinity choline transporter 1 (Homo sapiens), Q9GZV3 | CHT-expressing cells; hits give high values; LV-AA mutant CHT in HEK293 cells | B-score at 10 µM | actives 0.49% (n = 310,000) | AID 488977, 2010;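 active = initial fluorescence not abnormally high and integrated response B-score, plate-corrected, over 3 SD above library mean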
EP2 mod: EP2 receptor modulators, cAMP readout, primary screen, cell-based, HTRF cAMP, PGE2 stimulation | Prostaglandin E2 receptor EP2 subtype (Homo sapiens), P43116 | actives 0.83% (n = 260,000) | EP2-expressing cells, cAMP HTRF FRET, PGE2 co-stimulation | AID 940, 2007 | induction, % at 25 µM;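 active = compounds whose cAMP rise, as percent of the full-agonist control response, exceeds 60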;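 note: rat C6 glioma line stably carrying human EP2 under a CMV promoter; the protocol text gives 20 µM as final concentration; 100% = response of wells given 1 µM PGE2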
PGE2 EP2 inh: human EP2 receptor antagonists, primary screen, TR-FRET cAMP, C6 glioma cells; actives 0.52% (n = 260,000); Prostaglandin E2 receptor EP2 subtype (Homo sapiens), P43116; inhibition, % at 25 µM; C6 glioma cells expressing human EP2; cells stimulated with saturating PGE2;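 active = percent inhibition above 40 after rounding to a whole number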;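 note: rat C6 glioma host cells with rolipram phosphodiesterase inhibitor present; the protocol text gives 20 µM as final concentration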
The depositor's hits bear a star; i = inactive; nt = no result given; ! = a repeat was not active. This is a sample that favours compounds with a hit; in the whole collection about 2.1% have one here.

SMILES	CHT inh	CHT allo act	EP2 mod	PGE2 EP2 inh
COc1cc(/C=N/n2cnnc2)ccc1OCC(=O)N1CCOCC1	i	9.6*	13	8
CN1C[C@H](c2ccccc2)C(O)([C@]2(c3ccccc3)CN(C)C[C@H](c3ccccc3)C2=O)[C@H](c2ccccc2)C1 (some centres not stated)	nt	nt	21	40*
O=C(Cc1ccc(F)cc1)NCCc1nc(-c2cccnc2)n[nH]1	nt	nt	-30	7
COc1ccc(Cn2nnnc2CN(Cc2cc3ccc(C)cc3[nH]c2=O)C2CCCCC2)cc1	nt	nt	21	11
N/C(CN1CCCC1=O)=N\OC(=O)c1ccc(Cl)cc1	i	i	-13	3
O=C(Nc1ccccc1C(F)(F)F)N1CCC(c2nc3ccc(Cl)cc3[nH]2)CC1	nt	nt	-17	5
Cc1cc(N2CCOCC2)c2ccccc2n1	nt	nt	-1	11
C[C@H]1CC(C)(C)C[C@@](OCCN2CCCCC2)(c2ccccc2)C1	nt	nt	7	53*
Cc1cc(CN2CCCCC2)c(O)c(CN2CCCCC2)c1	nt	nt	31	59*
Fc1cnc(N/N=C/c2ccc(-c3ccc(Br)cc3)o2)nc1N1CCOCC1	i	i	-34	10
O=C(Nc1cc([N+](=O)[O-])ccc1O)c1cccc(C(=O)Nc2cc([N+](=O)[O-])ccc2O)c1	i	i	nt	nt
O=C(O)CCCCCN1C(=O)/C(=C\c2cn(-c3ccccc3)nc2-c2cccs2)SC1=S	i	i	53	4
Cc1cccc2[nH]c3c(N4CCC5(CC4)OCCO5)ncnc3c12	i	i	-44	10
CN(Cc1nc(-c2cccnc2)no1)S(=O)(=O)c1ccc2ccccc2c1	i	i	-17	4
O=c1c2ccccc2c(-c2ccc(Cl)cc2)nn1-c1ccccc1	i	i	63*	5
CCOCCCN(C)C1CCN(C(=O)c2oc3ccccc3c2NC(=O)COc2ccc(F)cc2)CC1	-7.2*	i	nt	nt
COc1ccc2cc(C#N)c(SCC(=O)N3CC(=O)Nc4ccccc43)nc2c1	i	i	73*!	31
C/C(=N\NC(=S)NCc1ccccc1)c1ccccc1F	i	i	64*	3
O=C1N(Cc2cccc(Cl)c2)C[C@@H]2C[C@@H](c3cccn3-c3nccs3)N3CCC[C@@]123	i	i	29	2
CCc1cc2ccc(OC)cc2nc1SCC(=O)Nc1ccc2c(c1)OCO2	nt	nt	76*	12
O=C(C1=C[C@H](C2CC2)C[C@H](OCc2ccc(CO)cc2)O1)N1CCN(Cc2ccc3c(c2)OCO3)CC1	-5.3*	i	-5	5
Cc1ccc2c(c1)N(CC(=O)N1CCCC1)C(=O)CO2	i	i	nt	nt
CCCNC(=O)c1cnn2c(C)cc(C)nc12	nt	nt	-18	11
CC[n+]1ccc(/C=C/c2ccc(N(C)C)cc2)c2ccccc21	nt	nt	-316	96*
CCOC(=O)c1cnc(-n2nc(C)cc2C)nc1Nc1ccc(N(C)C)cc1	i	i	62*	7
SMILES	CHT inh	CHT allo act	EP2 mod	PGE2 EP2 inh
Cc1ccc2cc(C#N)c(N3CCN(C(=O)c4ccccc4)CC3)nc2c1C	nt	nt	-63	9
CN1[C@@H](c2ccccc2)CC(=NO)C[C@H]1c1ccccc1	nt	nt	39	42*
CCOc1cccc(C2C(C(=O)c3cccs3)=C(O)C(=O)N2CCCN(C)C)c1 (configuration not stated)	nt	nt	21	10
COC(=O)c1cc(-c2ccc(C(c3c(C)[nH][nH]c3=O)c3c(C)[nH][nH]c3=O)o2)ccc1Cl	nt	nt	-72	40*
CC(C)(C)NC(=O)COC(=O)CCC(=O)c1ccc(F)cc1	i	i	-8	89*
Cc1ccccc1S(=O)(=O)Nc1nc2ccccc2nc1N1CCOCC1	i	i	-20	40*
CCOC(=O)N1CCN(C(=O)CSc2ccc3nnc(-c4ccccn4)n3n2)CC1	i	i	0	3
COc1ccc(C(=O)Nc2ccc(S(=O)(=O)Nc3ccccn3)cc2)cc1	nt	nt	-33	7
O=C(C1CCC1)N1CCC[C@@H]1Cn1nc(-c2cccs2)ccc1=O	nt	nt	-3	6
COC(=O)c1nc(N)sc1-c1ccc(OC)cc1	i	i	4	15
CSc1ccc(-c2nnn(Cc3ccc(Br)cc3)n2)cc1	i	i	-42	43*
C#CCOc1ccc(C2Nc3ccccc3C(=O)N2c2ccc(OC)cc2)cc1OC (configuration not stated)	nt	nt	6	14
OCCSc1nc(-c2ccccc2)nc2ccc(F)cc12	i	i	70*!	12
COc1ccc(OC)c(/C=C2\SC(=S)N(NS(=O)(=O)c3ccc(C)cc3)C2=O)c1	i	i	nt	nt
Cc1ccc(S(=O)(=O)/N=C2/NC(=O)/C(=C/c3ccccc3)S2)cc1	i	i	14	5
Cc1cc(Cl)nc2ccc(Cc3ccc4nc(Cl)cc(C)c4c3)cc12	i	i	-13	42*!
COC(=O)Cn1ccc(-c2ccc(Cl)cc2)c(C#N)c1=O	i	i	-18	13
Nc1ccc(N=Nc2ccc(-c3ccc(O)cc3)cc2)c2ccc(S(=O)(=O)O)cc12	nt	nt	-22	49*
O=C(N/N=C/c1ccccc1OC(F)F)c1cc(-c2ccncc2)nc2ccccc12	-6*	i	-10	20
CC1CCCC(NC(=O)CCNC(=O)c2ccccc2Cl)C1C (configuration not stated)	i	i	nt	nt
COc1ccc(NC(=O)C(=O)NNC(=O)c2cccs2)cc1	i	i	-16	6
Cc1cccc(C2c3[nH]c4ccccc4c3CCN2C(=O)c2ccc(=O)[nH]c2)n1 (configuration not stated)	i	i	16	13
Cc1ccc(S(=O)(=O)c2cn(C)c3cc(N4CCOCC4)c(F)cc3c2=O)cc1	i	i	nt	nt
COc1ccc(C(=O)c2no[n+]([O-])c2C(=O)c2ccc(OC)cc2)cc1	i	i	-1	65*
CN1[C@@H](C(=O)NCc2ccccn2)C[C@@H](c2cccs2)NS1(=O)=O	nt	nt	85*	nt
SMILES	CHT inh	CHT allo act	EP2 mod	PGE2 EP2 inh
COc1ccc(N2CC(O)=C(c3nc(-c4ccc(Br)cc4)cs3)C2=N)cc1	i	i	-32	48*
Cc1cc2c(cc3c(=O)n(CC(=O)NC(C)C)nc(C)n32)o1	nt	nt	-36	5
O=[N+]([O-])c1ccc2c(c1)C(N1CCOCC1)/C(=C/COc1ccc3ccccc3c1Br)O2 (configuration not stated)	i	i	5	15
COCC(=O)N(Cc1cc2ccc(C)cc2[nH]c1=O)c1cccc(C)c1C	nt	nt	-33	7
COc1ccc(C(C[N+](=O)[O-])c2c(C)[nH]n(-c3ccccc3)c2=O)cc1 (configuration not stated)	i	i	nt	nt
CCOC(=O)/C=C/C(=O)Nc1cccc([N+](=O)[O-])c1	i	i	-1	131*
